Publication PMC4336329 (PLoS ONE, 2015)
Screen size: about 310,000 compounds; about 14,000 (4.5%) showed an effect of 50% or more. The effect is printed as a negative number. What follows is part of a selection rich in strong results, with near analogues and random picks from the rest.

Target: human ether-à-go-go-related gene (hERG) potassium channel (human, UniProt Q12809)
Experiment: primary screen, population patch clamp on CHO cells stably expressing hERG; higher = less effect of the substance
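Further: peak tail current of the secondary pulse compared with the same well before compound.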

Chain of human ether-à-go-go-related gene (hERG) potassium channel (Q12809 whole entry, looked up): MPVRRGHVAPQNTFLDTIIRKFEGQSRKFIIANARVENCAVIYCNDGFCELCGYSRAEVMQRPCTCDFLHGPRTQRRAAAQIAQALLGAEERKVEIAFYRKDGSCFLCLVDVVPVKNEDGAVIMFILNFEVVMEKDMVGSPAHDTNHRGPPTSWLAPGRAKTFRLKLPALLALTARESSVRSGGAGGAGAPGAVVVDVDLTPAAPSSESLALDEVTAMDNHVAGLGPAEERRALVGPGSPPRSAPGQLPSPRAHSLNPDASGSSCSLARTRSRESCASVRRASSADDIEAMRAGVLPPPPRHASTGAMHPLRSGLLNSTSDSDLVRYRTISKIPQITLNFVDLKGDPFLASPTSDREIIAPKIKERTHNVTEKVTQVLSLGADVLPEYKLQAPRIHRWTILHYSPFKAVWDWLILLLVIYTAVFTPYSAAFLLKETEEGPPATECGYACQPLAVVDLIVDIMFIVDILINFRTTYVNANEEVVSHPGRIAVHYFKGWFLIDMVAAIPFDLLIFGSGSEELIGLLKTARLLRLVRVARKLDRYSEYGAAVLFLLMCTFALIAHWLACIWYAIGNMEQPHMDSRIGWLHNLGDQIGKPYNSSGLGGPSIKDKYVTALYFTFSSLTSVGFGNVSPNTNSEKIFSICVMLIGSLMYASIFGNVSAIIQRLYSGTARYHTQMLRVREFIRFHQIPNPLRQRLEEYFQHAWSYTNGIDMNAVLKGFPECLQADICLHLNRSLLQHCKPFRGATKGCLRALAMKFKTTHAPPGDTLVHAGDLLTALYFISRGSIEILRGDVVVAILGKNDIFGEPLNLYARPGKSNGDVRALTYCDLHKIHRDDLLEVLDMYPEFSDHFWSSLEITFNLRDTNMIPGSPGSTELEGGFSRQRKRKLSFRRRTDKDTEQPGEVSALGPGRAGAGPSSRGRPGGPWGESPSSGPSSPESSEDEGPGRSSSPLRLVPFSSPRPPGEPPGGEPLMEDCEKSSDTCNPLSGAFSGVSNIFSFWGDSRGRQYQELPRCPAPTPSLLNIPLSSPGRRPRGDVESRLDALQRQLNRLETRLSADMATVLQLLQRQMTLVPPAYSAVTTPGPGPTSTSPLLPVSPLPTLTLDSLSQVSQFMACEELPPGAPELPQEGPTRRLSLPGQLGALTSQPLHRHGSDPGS

Row | Compound | hERG current change (%, negative = inhibition) at 10uM
1 | Cc1nc(NCc2cccnc2)c2c3c(sc2n1)CCCC3 | -70.2%
2 | Cc1ccccc1NC(=O)C1=CC=CN2CCS(=O)(=O)N=C12 | -11.7%
3 | Cn1ncc2c(Nc3cccc([N+](=O)[O-])c3)ncnc21 | 7.09%
4 | O=C(Nc1ccc(CN2CCOCC2)cc1)c1ccc(Br)o1 | 1.56%
5 | CCN=C1SC(CC(=O)NCC)C(=O)N1CC (stereo not shown) | -12.5%
6 | Cc1ccc(N2C(=O)NC(=O)/C(=C\c3cn(CC(=O)O)c4ccccc34)C2=O)cc1 | 16.8%
7 | NC(=O)C1CCN(c2oc(/C=C/c3ccc(F)cc3)nc2S(=O)(=O)c2ccccc2)CC1 | 5.52%
8 | Nc1cc(=O)[nH]c(=O)n1-c1cccc(F)c1 | 18.4%
9 | CCOC(=O)C1CCCN(Cc2c(C(=O)N3CCOCC3)nc3ccccn23)C1 (stereo not shown) | 8.12%
10 | Cc1ccc2ncnc(NCCCN3CCOCC3)c2c1 | -13.6%
11 | COC(=O)c1cccc(NC(=O)CN2CCN(Cc3ccccc3)CC2)c1 | -16%
12 | O=C(C1CCN(C2CCN(C/C=C/c3ccccc3)CC2)CC1)N1CCOCC1 | -53.4%
13 | CC(=O)c1ccc(N(C(=O)Cn2nnc3ccccc32)C(C(=O)NCc2ccccc2)c2ccccn2)cc1 (stereo not shown) | -73.2%
14 | O=S(=O)(c1cccs1)N1CCN(CC(O)COc2cccc(Br)c2)CC1 (stereo not shown) | -61.1%
15 | OCC1CO1 (stereo not shown) | 15.8%
16 | COc1cc(C2c3c(-c4ccccc4)n[nH]c3C(=O)N2c2ccc(C(=O)O)cc2)ccc1O (stereo not shown) | 8.38%
17 | COc1ccc(CN2CCCC(N3CCc4ccccc4C3)C2)c(O)c1 (stereo not shown) | -60.1%
18 | O=C(NCC(c1ccco1)N1CCCC1)c1ccc(Cl)cc1 (stereo not shown) | -22.8%
19 | Cc1c(N=Cc2c(O)n(Cc3ccc(F)cc3)c(=O)[nH]c2=O)c(=O)n(-c2ccccc2)n1C | -26%
20 | Br.CCCn1c(=N)n(CC(=O)c2ccc(Cl)cc2)c2ccccc21 | -53%

Row | Compound | hERG current change (%, negative = inhibition) at 10uM
21 | O=C(COc1ccc(Cl)cc1)NCCSCc1cccc(Cl)c1 | -13.5%
22 | Cc1ccc(S(=O)(=O)N2CCN(S(=O)(=O)c3ccc(C)cc3)C2)cc1 | -24.9%
23 | Cc1cccc(NC(=O)C2CCN(C(=O)NC3CCCCC3)CC2)c1 | 7.39%
24 | O=C(NC1CC1)c1cccc(Oc2ccccc2)c1 | 1.52%
25 | Cc1ccc(C)c(-n2c(C)cc(/C=N/NC(=O)c3c(C)nc4cc(C)ccn34)c2C)c1 | -0.122%
26 | CCC(=O)N1CCN(c2c(Cl)cccc2[N+](=O)[O-])CC1 | -13.5%
27 | CC(CN(C)Cc1nc(Cc2cccc(C(F)(F)F)c2)no1)CN1CCCC1 (stereo not shown) | -63.2%
28 | CCCCN=C1NN=C(c2cccc([N+](=O)[O-])c2)CS1.Cl | -4.82%
29 | COc1ccc(NC(=O)c2cc([N+](=O)[O-])ccc2N2CCCC2)cc1 | -1.73%
30 | O=C(NCCc1ccccc1)c1ccc2nc3cc(Cl)ccc3c(=O)n2c1 | 14.1%
31 | Cc1ccc(NC(=O)C2CCN(S(=O)(=O)c3ccc4c(c3)CCCC(=O)N4)CC2)c(Br)c1 | -5.9%
32 | COc1ccccc1N(C)S(=O)(=O)c1ccc(C(=O)OCC(=O)NCCC2=CCCCC2)cc1 | -4.24%
33 | CCOc1ccc(/C=C(\C)C(=O)c2c(C)cc(C)[nH]c2=O)cc1 | 5.24%
34 | O=C(NCc1ccccc1CN1CCCC1)c1cc2cc(Cl)ccc2o1 | -74.6%
35 | CCOc1ccccc1-c1nnc(SCC(=O)NC2CC3CCC2C3)n1CC (stereo not shown) | -3.89%
36 | O=C(COc1ccccc1Cl)Nc1ccc(C(=O)c2ccc(C(=O)O)cc2)cc1 | 11.7%
37 | Cc1ccc2c(c1)nnn2C1CCN(S(=O)(=O)c2ccc(C(=O)NC3CCCC3)cc2)CC1 | 15.9%
38 | COc1ccccc1C(=O)Nc1ccnn1C1CCN(Cc2csc(C(C)=O)c2)CC1 | -72.9%
39 | O=C(NCc1ccncc1)/C(=N/O)c1ccccc1 | 18.7%
40 | Cc1ccccc1OCC(=O)N/N=C/c1c(C)nn(-c2ccccc2)c1Cl | 1.74%

Row | Compound | hERG current change (%, negative = inhibition) at 10uM
41 | CCN1CCN(CCCNC(=O)CCc2nc(-c3ccc(OC)cc3)no2)CC1 | -2.35%
42 | Cc1ncc(CN2CCC(CO)(CCc3ccccc3)CC2)s1 | -60.4%
43 | Cc1csc(Sc2nc3c(c(=O)[nH]c(=O)n3C)n2CCCc2ccccc2)n1 | 12.2%
44 | CC(C)N(C(=O)c1ccc2nc(-c3ccccc3)c(-c3ccccc3)nc2c1)C(C)C | -4.73%
45 | CC(=O)N1CCC(=O)N(C(C)C)c2ccccc21 | 3.9%
46 | CCn1cc(C(=O)N2CCN(c3ccccn3)CC2)c(=O)c2cc(S(=O)(=O)N(C)C3CCCCC3)ccc21 | -63.1%
47 | CCOc1ccccc1NC(=O)N1CCC(c2nc3ccc(C)cc3[nH]2)CC1 | -55.5%
48 | COc1ccc(Cc2noc(CN(C)CC3(N4CCOCC4)CCCCC3)n2)cc1OC | -15.5%
49 | COc1ccc(-c2nc(S(=O)(=O)c3ccc(C)cc3)c(N3CCCC3)o2)cc1 | 17.2%
50 | O=C1NC(Cc2ccccc2)C(=O)N1Cc1cc([N+](=O)[O-])cc2c1OCOC2 (stereo not shown) | 7.47%
51 | CCSc1nnc2c(Cl)cc(Cl)cn12 | 5.28%
52 | CN(C)CCCNc1oc(-c2ccccc2Cl)nc1S(=O)(=O)c1ccccc1 | -43.3%
53 | Cc1ccc(S(=O)(=O)N/N=C\c2cn(CC(N)=O)c3ccccc23)cc1C | 5.21%
54 | O=C(NO)c1ccc(OC(F)F)cc1 | 7.91%
55 | Cc1c(CC(=O)NCCCCCC(=O)O)c(=O)oc2cc3c(cc12)CCC(C)(C)O3 | 9.83%
56 | Cc1cccc(C)c1NC(=O)CSc1nnc(-c2ccncc2)n1Cc1ccco1 | -29.2%
57 | CCCCCCN1C=CC(=C/C=C(\C#N)C(=O)OCC)C=C1 | -4.32%
58 | Cc1cc(NC(=O)c2cccnc2)ccc1NC(=O)c1cc2ccccc2o1 | 11.1%
